NPC1 prom act: NPC1 promoter activation | Huh7 NPC1 promoter luciferase reporter, 24 h | Potency, µM (doses to about 9.22 µM), without a hit: at the highest dose activation, most hits filed as activators | hit rate 2.4% among 320,000; further: % of control where 0% means no effect; nearly all actives have a fitted effect of over 60% in size
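Luminescence from an NPC1 promoter-driven luciferase reporter in stably transfected Huh7 cells was measured after 24 h compound treatment at 37 °C, followed by 10 min ambient incubation with luciferase detection reagent.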
Rab9 promoter act: Rab9 promoter activation; Huh7 Rab9 promoter-luciferase reporter, luminescence, 24 h; Potency, µM (titrated, usually from 9.22 µM), inactives show at the highest dose activation, negative = inhibition, usual class: activators; hit rate 2.8% among 320,000; AID 485297; further: % of control where 0% means no effect; nearly all actives have a fitted effect of over 60% in size
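Huh7 cells stably carrying a Rab9 promoter-luciferase reporter, 1500 cells per well in OP-MEM I with 10% FBS, treated with compound 24 hours at 37C. Luciferase activity read by luminescence after 10 minutes with Amplite reagent.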
SMN2 splice enh: increases expression of the SMN2 splice variant; Potency, µM (top dose mostly 46.1 µM), for inactives: top-dose activity change, positive = activation, usual class: activators; AID 1458; hit rate 2.8% among 210,000; HEK293 SMN2-luciferase splicing reporter, luminescence, 30-36 h; further: % of control where 0% means no effect; nearly all actives have a fitted effect of over 55% in size
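qHTS luciferase splicing reporter: luminescence rises when SMN2 exon 7 is included in transfected HEK293 cells. Compound exposure lasted 30-36 h at 37C, with 4.5 mM final sodium butyrate as control, followed by a ONE-Glo read.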
FLuc counter: inhibits or activates purified firefly luciferase, miR-21 counter-screen; P08659; purified FLuc, Km substrates, luminescence inhibition; Potency, µM (highest dose often 57.5 µM), for inactives: top-dose activity change, negative = inhibition, hits mostly inhibitors; hit rate 6.9% among 360,000;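 further: plate controls were vehicle for no effect and reference inhibitor for full effect; nearly all actives have a fitted effect of over 55% in size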
Target sequence (P08659 whole entry, looked up): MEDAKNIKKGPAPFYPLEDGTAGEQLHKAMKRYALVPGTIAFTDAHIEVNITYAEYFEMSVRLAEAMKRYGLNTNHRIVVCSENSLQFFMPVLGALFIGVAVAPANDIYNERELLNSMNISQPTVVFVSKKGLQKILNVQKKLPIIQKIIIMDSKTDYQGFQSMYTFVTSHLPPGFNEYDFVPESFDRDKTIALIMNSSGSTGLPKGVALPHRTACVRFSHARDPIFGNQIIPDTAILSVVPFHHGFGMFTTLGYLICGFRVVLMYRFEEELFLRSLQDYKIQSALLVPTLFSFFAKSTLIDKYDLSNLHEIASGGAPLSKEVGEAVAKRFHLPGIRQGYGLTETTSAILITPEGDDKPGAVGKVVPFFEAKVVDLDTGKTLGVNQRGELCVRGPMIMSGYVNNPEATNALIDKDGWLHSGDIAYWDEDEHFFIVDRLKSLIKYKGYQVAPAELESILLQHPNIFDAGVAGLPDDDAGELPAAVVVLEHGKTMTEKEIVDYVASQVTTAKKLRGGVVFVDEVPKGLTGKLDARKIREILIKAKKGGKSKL
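Purified P. pyralis luciferase, 10 nM final, with Km-level 10 uM D-luciferin and 10 uM ATP in 50 mM Tris acetate pH 7.5, 10 mM Mg acetate, 0.01% Tween-20, 0.05% BSA; 6-point qHTS titration about 60 µM downward; luminescence read.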
ELG1 genotox: inducers of genotoxicity in HEK293T ELG1-luciferase cells | HEK293T ELG1-luciferase reporter, luminescence, 16 h | Potency, µM (top dose mostly 46 µM), for inactives: at the top dose activity change, positive = activation, usual class: activators | hit rate 1.3% among 330,000; further: % of control where 0% means no effect; nearly all actives have a fitted effect of over 60% in size
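Screening used a luciferase reporter fused to human ELG1 in HEK293T cells. Luminescence was read on a CCD plate imager after 16 hr exposure and 30 min ONE-Glo incubation.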
Active calls of the source: *; ? = inconclusive; nt = not tested or not shown; [ ] = another dose, or the depositor's remark. Shown are actives, neighbours in structure and some others; about 7.5% of the full set was active somewhere. The call rests on the fitted dose curve; in most records, active means well fitted curve in the direction sought with a large enough effect; inconclusive means small, poorly fitted or top-dose-only effect, or another doubt; inactive means no such curve, though single readings can be large; an effect the other way counts as inactive or inconclusive. Potency means the concentration at half of the fitted maximal effect.

SMILES | NPC1 prom act | Rab9 promoter act | SMN2 splice enh | FLuc counter | ELG1 genotox
Cc1ccc(/C=N/NC(=O)c2c[nH]c3ccccc23)o1 | 22% | 27% | -4% | 24µM* | 3%
CCOC(=O)c1c(C)[nH]c(C)c1S(=O)(=O)N(C)CC(=O)Nc1cc(Cl)ccc1C | nt | nt | nt | -2% | nt
CCn1cnc2cc(NC(=O)c3ccco3)ccc21 | 2.8µM* | 1.6µM* | 5µM* | 11µM* | 18µM*
N#CC1=C(N)Oc2c(oc(CO)cc2=O)C1c1ccsc1 (stereo not given) | 3% | -3%[1.84 µM] | -5% | 0% | -3%
Cc1nc(NC(=O)c2ccccc2)sc1-c1csc(NCc2ccco2)n1 | 2% | -1% | -11% | 13µM* | -1%
CCOC(=O)c1ccccc1NC(=O)CSc1nnc(Cc2cccn2C)n1-c1ccc(F)cc1 | 1% | 3.2µM* | -15% | 1% | -4%
Cn1c(Cc2ccccc2)nnc1SCC(=O)Nc1ccc2c(c1)OCO2 | -4% | -2% | 3% | 3% | -1%
CCOC(=O)Nc1ccc(Oc2ccccc2)cc1 | ? | ? | 7% | 13µM* | 18µM*
CCN(CC)c1ccc(C=Nc2ccc(C)cc2C)c(O)c1 | 28% | ? | nt | 3.4µM* | 9%
Cc1cccc(Cn2nnc3c2C(=O)c2ccccc2C3=O)c1 | 4% | 4% | -74% | -1% | 0%
O=c1cccc2n1Cc1cc3ccccc3nc1-2 | 3.2µM* | 2.8µM* | 13µM* | 19µM* | 21µM*
Nc1c(C(=O)c2ccccc2)sc2nsc(SCCN3CCCC3)c12 | -4% | 23% | nt | 24µM* | 8%
COc1ccc(/C=N/NC(=O)CCC(=O)Nc2ccc(Br)cc2)c(OC)c1 | -4% | -4% | nt | -11% | -4%
O=c1c2c([nH]c3ccccc13)CCCC2 | 4% | 2% | -24% | -1% | -4%
c1ccc(Cn2c(-c3cccs3)nc3nc4ccccc4nc32)cc1 | 16% | 4% | -5% | 15µM* | 4%
O=C(O)CN1C(=O)/C(=C\c2cccc(OCc3ccccc3)c2)SC1=S | 3% | 7% | nt | 15µM* | 5%
CC(=O)c1ccc(Cl)c(Cl)c1Cl | -1% | -3% | -6% | 6% | -2%
Cc1ccc(-n2c(C)cc(/C=C3\SC(=O)NC3=O)c2C)cc1 | 2.5µM* | 0.71µM* | nt | 2.7µM* | ?
COc1ccc(C(=O)Nc2ccc(N3CCCC3)cc2)cc1OC | 3.5µM* | 4µM* | nt | 5.4µM* | ?
O=C(COc1ccccc1)OCC(=O)c1ccc(O)cc1O | -9% | 3% | nt | ? | 0%
CCc1cc(C(=O)Nc2sc(C)c(CC)c2C#N)no1 | nt | nt | 16% | 15µM* | nt
CCN(CC)c1ccc(/C=C/c2nc3ccccc3s2)cc1 | ? | 4% | -90% | 0.6µM* | 0.46µM*
COc1ccc(-c2cc(C(=O)Nc3cc(C)ccc3O)no2)cc1 | ? | 20% | nt | -8% | 21µM*
CCOP(=O)(OCC)C(NC(=O)Nc1ccc(Cl)cc1)c1ccccc1 (stereo not given) | 0% | 11% | nt | -1% | -2%
O=C(Nc1ccc(N2CCOCC2)cc1)c1c(F)cccc1Cl | -2% | 2% | 0% | -2% | 19%
SMILES | NPC1 prom act | Rab9 promoter act | SMN2 splice enh | FLuc counter | ELG1 genotox
Cc1ccc(C(=O)OCC(=O)Nc2ncc(Cl)cc2Cl)cc1NC(=O)c1ccco1 | -1% | -2% | -2% | 4% | 1%
CC(=O)Nc1nnc(SCc2cc(=O)c3cccc(C)c3[nH]2)s1 | nt | nt | nt | 7% | nt
C#CCn1cc(/C=N/NC(=O)c2cc3ccccc3o2)c2ccccc21 | 9% | -2% | 7% | 12µM* | 0%
O=C(c1ccco1)n1c(=S)nc2ccccn21 | 2.8µM* | 1.4µM* | ? | 3.8µM* | 5µM*
CC(C)c1nc(SCC(=O)Nc2ccc3c(c2)OCO3)n[nH]1 | -1% | 0% | -15% | 7% | -3%
Cc1c(C(=O)N/N=C/c2cccs2)nc2ccccn12 | 0% | -2% | 12% | -9% | 2%
COC[C@H]1O[C@@H](c2c(OC)cc(OC)cc2OC)[C@H](OC)[C@@H](OC)[C@@H]1OC | nt | nt | 6% | nt | nt
COc1ccc(-c2ccc(SCC(=O)NCc3ccco3)nn2)cc1OC | 6% | 3% | 3% | 21µM* | 6%
Cc1cc(C(=O)COC(=O)c2ccc(Cl)c(S(N)(=O)=O)c2)c(C)n1CC1CCCO1 (stereo not given) | 0.79µM* | 0.71µM* | nt | 1.5µM* | ?
c1csc(-c2nc3ccccc3[nH]2)c1 | ? | ? | 13µM* | 30µM* | 15%
COc1ccc(C(=O)Nc2ccc(NC(=O)c3cccs3)cc2)cc1OC | nt | nt | -3% | 0% | nt
O=C(COc1cccc(NC(=O)c2ccccc2)c1)c1ccc(F)cc1 | 5% | -2% | -58% | 15µM* | -7%
Nc1ccccc1Nc1ccccc1 | -5% | 0%[1.84 µM] | 16% | -6% | -10%
O=c1[nH][nH]cc1C=Nc1ccc(Oc2ccccc2)cc1 | -5% | 26% | -1% | ? | 14%
O=C(Cc1noc2ccccc12)Nc1ccccn1 | ? | ? | 10µM* | ? | 17%
COc1ccc2cc(-c3cn4c(n3)sc3cc(F)ccc34)c(=O)oc2c1 | nt | nt | nt | 9.5µM* | nt
Cc1ccc(Cl)c(NC(=O)COC(=O)CNS(=O)(=O)/C=C/c2ccccc2)c1Cl | -4% | 1% | 4% | -1% | -1%
Cc1nn2c(nc1=O)SCC(c1ccccc1)=N2 | 2.2µM* | 3.5µM* | ? | 3% | ?
COc1ccc(-c2cc(C(=O)Nc3ccc(C)c(N)c3)c3ccccc3n2)cc1 | 23% | 15% | nt | 5.4µM* | 5%
CC(C)N(Cc1ccccc1)C(=O)COC(=O)C1CCN(S(=O)(=O)c2ccc3c(c2)OCCO3)CC1 | -2% | -2% | nt | 12% | 6%
O=C1C2C3C=CC(C3)C2C(=O)N1c1ccc2c(c1)OCO2 (stereo not given) | 6% | -2% | nt | -23% | -2%
CSc1ccc(/C=C/c2ccc3cccc(O)c3n2)cc1 | 3.2µM* | 1.3µM* | 13µM* | 2.4µM* | ?
Cc1ccc(NC(=O)COc2ccccc2C(N)=O)cc1S(=O)(=O)N1CCCCCC1 | -22% | -26% | nt | 24µM* | -3%
CCOC(=O)Cc1csc(/N=C/c2c(O)n(-c3ccccc3C(F)(F)F)c(=O)c3ccccc23)n1 | -2% | -2% | -10% | 11µM* | -6%
CCOC(=O)c1cnn(-c2ncnc3c2oc2ccccc23)c1N | 1.3µM* | 1.1µM* | 10µM* | 1.1µM* | 1.6µM*
SMILES | NPC1 prom act | Rab9 promoter act | SMN2 splice enh | FLuc counter | ELG1 genotox
COC(=O)c1ccc(NC(=O)CSCC(=O)OCC(=O)c2ccc(Br)cc2)cc1 | -3% | 1% | -11% | 12µM* | 0%
CCn1cnc2cc(NC(=O)c3ccc(C)cc3)ccc21 | 2µM* | 4µM* | nt | 11µM* | ?
CC(CO)(CO)Nc1ncnc2ccccc12 | nt | nt | -22%[9.22 µM] | nt | nt
CCOC(=O)C1(Cc2cccc(Cl)c2)CCCN(C(=O)c2cccnc2)C1 (stereo not given) | -3% | -8% | nt | -1% | -1%
COc1cc(-c2nnc(COC(=O)c3ccc(C)o3)o2)cc(OC)c1OC | 1% | 3% | nt | 0% | 4%
Cc1ccc(N(C)C)cc1 | nt | nt | -8% | nt | nt

Source: PubChem BioAssay (National Center for Advancing Translational Sciences (NCATS))
